Records with an inconclusive call do not appear. Entries that show only a call come without a potency. Some structures have more than one record in an assay (separate samples or runs), and their calls can disagree. Calls of active or inactive are those of the source. Unless noted, calls follow the shape of the full dose curve.
Tests used:
[1] = Nuclear factor erythroid 2-related factor 2/antioxidant responsive element (Nrf2/ARE) small molecule agonists: qHTS cell viability counter screen in human keratinocytes (AID 1919968; active = well fitted curve in the direction sought with a large enough effect in the repeat runs; an effect the other way counts as inactive or inconclusive; also: nearly all actives have a fitted effect of over 55% in size)
Method in brief: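 After a 5 h attachment period, ARE-reporter keratinocytes were dosed with compounds in DMSO and then cultured 23 h at 37 C. Cell viability came from CellTiter-Fluor signal read after a further 1 h.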

[2] = Nuclear factor erythroid 2-related factor 2/antioxidant responsive element (Nrf2/ARE) small molecule agonists: luciferase reporter gene qHTS assay in human keratinocytes (AID 1919969); also: nearly all actives have a fitted effect of over 35% in size
[3] = biological target: Gonadotropin-releasing hormone receptor (Homo sapiens) (UniProt P30968); experiment: Human gonadotropin-releasing hormone receptor (GnRHR) small molecule agonists, calcium flux assay in GnRHR-HEK293 cells (AID 1920063); also: nearly all actives have a fitted effect of over 35% in size
Chain of Gonadotropin-releasing hormone receptor (Homo sapiens) (P30968 whole entry, looked up): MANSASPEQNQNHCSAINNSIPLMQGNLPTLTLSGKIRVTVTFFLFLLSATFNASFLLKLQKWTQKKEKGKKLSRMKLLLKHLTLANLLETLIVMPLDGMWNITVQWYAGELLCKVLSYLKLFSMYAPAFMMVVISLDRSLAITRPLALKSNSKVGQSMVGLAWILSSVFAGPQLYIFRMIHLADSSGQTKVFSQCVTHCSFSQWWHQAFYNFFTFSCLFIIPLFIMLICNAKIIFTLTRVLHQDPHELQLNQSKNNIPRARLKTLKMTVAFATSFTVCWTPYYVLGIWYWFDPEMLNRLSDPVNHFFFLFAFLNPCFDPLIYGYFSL
Method in brief: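 We seeded human GnRHR-expressing HEK293 cells for 18 hours, loaded them with calcium dye for an hour at 37 C, added test compounds, and recorded fluorescence intensity kinetically for three minutes.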

[4] = biological target: KiSS-1 receptor (Homo sapiens) (UniProt Q969F8); experiment: Human kisspeptin (KISS1R) small molecule agonists, calcium flux assay in KISS1R-HEK293 cells (AID 1920064; active = well fitted curve in the direction sought with a large enough effect in the repeat runs; an effect the other way counts as inactive or inconclusive)
Chain of KiSS-1 receptor (Homo sapiens) (Q969F8 whole entry, looked up): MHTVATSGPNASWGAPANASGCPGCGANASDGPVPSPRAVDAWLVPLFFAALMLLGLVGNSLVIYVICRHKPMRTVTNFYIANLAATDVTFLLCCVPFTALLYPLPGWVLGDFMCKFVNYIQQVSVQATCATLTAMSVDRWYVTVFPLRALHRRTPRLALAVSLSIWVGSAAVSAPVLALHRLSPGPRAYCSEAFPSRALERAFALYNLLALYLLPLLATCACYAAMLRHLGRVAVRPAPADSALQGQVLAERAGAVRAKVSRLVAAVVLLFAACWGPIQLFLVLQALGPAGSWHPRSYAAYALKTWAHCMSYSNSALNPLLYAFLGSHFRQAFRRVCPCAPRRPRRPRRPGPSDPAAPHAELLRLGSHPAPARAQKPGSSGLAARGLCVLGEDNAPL
Method in brief: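 Kinetic calcium assay, 1 s sampling over 3 min at Ex/Em 480/540, in HEK293 cells engineered with human KISS1R; compounds delivered in DMSO after 1 h dye loading.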

[5] = G protein-coupled receptor (GPCR) small molecule agonists, calcium flux assay: HEK293 wild type cell line counter screen (AID 1920065)
Method in brief: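 Calcium-sensitive dye, loaded 1 h at 37 C into cells cultured 18 h, reports compound-evoked calcium release as fluorescence (Ex/Em 480/540), measured over 3 min. Agonist mode; 15-point titrations, triplicate.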

[6] = p53 small molecule agonists, cell-based qHTS assay with human liver microsomes (AID 1963577);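 also: p53 response element beta-lactamase reporter cells with liver microsomes plus NADPH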
Method in brief: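 Steps: plate p53RE-bla cells, incubate 5 h at 37 C; add compound in DMSO; add microsomes (0.5 mg/mL final) and NADPH (0.5 mg/mL final); incubate 16 h at 37 C; add LiveBLAzer, 2 h RT; read fluorescence.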

[7] = p53 small molecule agonists, cell-based qHTS assay with rat liver microsomes (AID 1963578)
Method in brief: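 Metabolic activation is supplied by rat liver microsomes with NADPH (each 0.5 mg/mL final). p53RE-bla cells incubate with compound 16 h at 37 C; reporter activity is measured by LiveBLAzer fluorescence.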

[8] = p53 small molecule agonists, cell-based qHTS assay with human liver microsomes: qHTS cell viability counter screen (AID 1963579); also: nearly all actives have a fitted effect of over 45% in size
Method in brief: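 After the 460/530 nm beta-lactamase read, CellTiter-Glo was added to the same wells and luminescence measured after 30 min at room temperature, giving viability of p53RE-bla cells treated 16 h with compounds plus microsomes and NADPH.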

[9] = p53 small molecule agonists, cell-based qHTS assay with rat liver microsomes: qHTS cell viability counter screen (AID 1963580); also: nearly all actives have a fitted effect of over 45% in size
Method in brief: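 p53RE-bla HCT-116 cells were exposed 16 h at 37 C to compounds with rat liver microsomes (0.5 mg/mL) and NADPH (0.5 mg/mL). Viability was measured in the same wells as ATP content by CellTiter-Glo luminescence.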

[10] = p53 small molecule agonists, cell-based qHTS assay: qHTS cell viability counter screen (AID 1963581); also: nearly all actives have a fitted effect of over 45% in size
Method in brief: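 Following 5 h attachment, HCT-116 p53RE-bla cells took up compound for 16 h at 37 C; the reporter was read with B/G FRET substrate (2 h RT), and viability then via CellTiter-Glo ATP luminescence.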

[11] = p53 small molecule agonists, cell-based qHTS assay (AID 1963582; active = well fitted activation curve with a large enough effect in the signal ratio in the repeat runs, not every such curve was filed as active; the % refers to the signal ratio)
Method in brief: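 In this cell-based concentration-response screen, a p53 response element drives beta-lactamase; cells received DMSO-borne compounds after 5 h culture and were incubated a further 16 h before FRET substrate development.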

[12] = biological target: 5-hydroxytryptamine receptor 2A (Homo sapiens) (UniProt P28223); experiment: 5-hydroxytryptamine receptor 2A (HTR2A) small molecule antagonists, cell-based qHTS assay (AID 1963586); also: nearly all actives have a fitted effect of over 45% in size; also: potency is read from the fitted curve at half-maximal effect
Chain of 5-hydroxytryptamine receptor 2A (Homo sapiens) (P28223 whole entry, looked up): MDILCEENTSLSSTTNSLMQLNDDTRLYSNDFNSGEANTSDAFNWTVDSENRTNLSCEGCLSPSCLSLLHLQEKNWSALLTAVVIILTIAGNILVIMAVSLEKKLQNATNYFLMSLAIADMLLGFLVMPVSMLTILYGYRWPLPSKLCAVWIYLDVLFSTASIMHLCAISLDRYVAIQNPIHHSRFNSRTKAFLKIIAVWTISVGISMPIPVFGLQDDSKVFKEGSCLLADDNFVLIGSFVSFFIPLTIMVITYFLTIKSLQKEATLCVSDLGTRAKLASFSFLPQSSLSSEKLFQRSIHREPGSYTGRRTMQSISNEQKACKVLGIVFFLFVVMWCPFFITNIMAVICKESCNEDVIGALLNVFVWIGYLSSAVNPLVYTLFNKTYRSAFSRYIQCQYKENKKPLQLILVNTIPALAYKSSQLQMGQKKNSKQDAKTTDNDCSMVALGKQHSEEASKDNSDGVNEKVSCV
Method in brief: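 Antagonist-mode intracellular calcium assay: DOI (4 nM) added after 5 min compound pre-incubation at room temperature to dye-loaded HTR2A-CHO cells. Fluorescence followed for 3 min, sampled every second.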

[13] = biological target: 5-hydroxytryptamine receptor 2A (Homo sapiens) (UniProt P28223); experiment: 5-hydroxytryptamine receptor 2A (HTR2A) small molecule agonists, cell-based qHTS assay (AID 1963587); also: nearly all actives have a fitted effect of over 30% in size; also: potency is read from the fitted curve at half-maximal effect
Method in brief: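 CHO cells stably expressing human HTR2A, plated 18 h, loaded with calcium dye 1 h at 37 C. Agonist mode: compounds added and intracellular calcium fluorescence recorded kinetically for 2 min at 1 sec intervals.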

[14] = biological target: Muscarinic acetylcholine receptor M1 (Homo sapiens) (UniProt P11229); experiment: Cholinergic receptor muscarinic 1 (CHRM1) small molecule antagonists, cell-based qHTS assay (AID 1963588); also: nearly all actives have a fitted effect of over 40% in size
Chain of Muscarinic acetylcholine receptor M1 (Homo sapiens) (P11229 whole entry, looked up): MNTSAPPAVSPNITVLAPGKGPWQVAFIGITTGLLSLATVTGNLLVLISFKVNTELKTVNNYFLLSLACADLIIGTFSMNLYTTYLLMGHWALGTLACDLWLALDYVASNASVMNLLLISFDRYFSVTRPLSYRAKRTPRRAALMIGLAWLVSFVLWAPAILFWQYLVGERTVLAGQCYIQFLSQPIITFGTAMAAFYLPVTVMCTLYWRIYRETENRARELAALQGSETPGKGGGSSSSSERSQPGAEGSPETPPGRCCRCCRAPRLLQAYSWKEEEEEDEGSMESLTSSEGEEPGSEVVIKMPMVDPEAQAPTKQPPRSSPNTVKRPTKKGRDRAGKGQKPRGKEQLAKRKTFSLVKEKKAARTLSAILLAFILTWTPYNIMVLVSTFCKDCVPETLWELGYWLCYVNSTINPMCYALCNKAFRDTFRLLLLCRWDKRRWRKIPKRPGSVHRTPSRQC
Method in brief: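 CHRM1-CHO calcium-flux assay, antagonist mode. Cells were seeded 18 h, dye-loaded 1 h at 37 C and given compound for 5 min at RT, then acetylcholine was added at 50nM. FDSS fluorescence was read 3 min; 15 concentrations, three runs.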

[15] = biological target: Muscarinic acetylcholine receptor M1 (Homo sapiens) (UniProt P11229); experiment: Cholinergic receptor muscarinic 1 (CHRM1) small molecule agonists, cell-based qHTS assay (AID 1963589); also: nearly all actives have a fitted effect of over 35% in size
Method in brief: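 Measures agonist-induced intracellular calcium rise. Stable human CHRM1 CHO line, 1 h dye load at 37 C, compounds from DMSO, kinetic fluorescence read.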

[16] = cAMP Responsive Elements (CRE) small molecule agonists, cell-based qHTS assay (AID 1963590)
Method in brief: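 A CRE-responsive beta-lactamase reporter in HEK 293T cells was used. Treatment ran 3 h at 37 C; detection used LiveBLAzer B/G FRET substrate for 2 h at room temperature.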

[17] = cAMP Responsive Elements (CRE) small molecule antagonists, cell-based qHTS assay (AID 1963591; active = well fitted inhibition curve with a large enough effect in the signal ratio in the repeat runs, not every such curve was filed as active; the % refers to the signal ratio)
Method in brief: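 HEK293T cells carrying a CRE-driven beta-lactamase reporter receive compound and NKH477 (0.25 uM final) for 3 h. Fluorescence from LiveBLAzer B/G FRET substrate is read after 2 h at room temperature.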

[18] = biological target: Beta-2 adrenergic receptor (Homo sapiens) (UniProt P07550); experiment: Adrenergic beta2 receptor (ADRB2) small molecule antagonists, cell-based qHTS assay (AID 1963592); also: series mostly up to about 92 µM; nearly all actives have a fitted effect of over 50% in size
Chain of Beta-2 adrenergic receptor (Homo sapiens) (P07550 whole entry, looked up): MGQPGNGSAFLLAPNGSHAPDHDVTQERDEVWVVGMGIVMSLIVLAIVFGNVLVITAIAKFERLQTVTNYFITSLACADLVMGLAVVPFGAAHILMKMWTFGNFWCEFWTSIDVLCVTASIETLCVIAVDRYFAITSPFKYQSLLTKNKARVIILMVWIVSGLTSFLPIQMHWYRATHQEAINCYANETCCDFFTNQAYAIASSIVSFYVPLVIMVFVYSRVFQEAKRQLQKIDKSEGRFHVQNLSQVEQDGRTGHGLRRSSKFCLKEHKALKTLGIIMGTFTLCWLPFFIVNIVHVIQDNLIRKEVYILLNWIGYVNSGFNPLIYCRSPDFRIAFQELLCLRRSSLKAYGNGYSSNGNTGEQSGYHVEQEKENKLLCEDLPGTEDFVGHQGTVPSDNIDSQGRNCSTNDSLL
Method in brief: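 Cells (CHO, stable ADRB2 overexpression) incubated 18-20hr at 37C; compounds added from DMSO; agonist mix (1nM isoproterenol, 100uM IBMX, 25uM Ro-20-1724) added; 0.5hr RT; d2-cAMP and anti-cAMP-cryptate added; 1hr RT; 665/615 nm read.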

[19] = biological target: D(2) dopamine receptor (Homo sapiens) (UniProt P14416); experiment: Dopamine D2 receptor (DRD2) small molecule agonists, cell-based qHTS assay (AID 1963594); also: nearly all actives have a fitted effect of over 35% in size
Chain of D(2) dopamine receptor (Homo sapiens) (P14416 whole entry, looked up): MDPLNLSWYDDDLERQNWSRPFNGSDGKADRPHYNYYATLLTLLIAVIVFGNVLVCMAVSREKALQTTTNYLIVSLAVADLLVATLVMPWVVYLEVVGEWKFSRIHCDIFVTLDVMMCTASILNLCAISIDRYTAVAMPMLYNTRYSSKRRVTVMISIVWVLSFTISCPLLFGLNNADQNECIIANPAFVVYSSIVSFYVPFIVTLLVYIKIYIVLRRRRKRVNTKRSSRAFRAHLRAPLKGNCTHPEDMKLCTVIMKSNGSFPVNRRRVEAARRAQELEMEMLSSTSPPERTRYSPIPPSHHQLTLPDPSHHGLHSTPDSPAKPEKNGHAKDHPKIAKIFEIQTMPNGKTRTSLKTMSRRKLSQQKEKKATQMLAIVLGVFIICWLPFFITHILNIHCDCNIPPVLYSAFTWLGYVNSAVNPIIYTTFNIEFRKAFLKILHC
Method in brief: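 HEK293 cells stably expressing human DRD2, pre-treated with PDE inhibitor Ro20-1724 (0.1 mM final) and compound 10 min at room temperature, then stimulated with NKH477 (200nM […]) for 30 min. cAMP read by HTRF (665/620 nm).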

[20] = biological target: D(2) dopamine receptor (Homo sapiens) (UniProt P14416); experiment: Dopamine D2 receptor (DRD2) small molecule antagonists, cell-based qHTS assay (AID 1963595; active = well fitted inhibition curve with a large enough effect in the signal ratio in the repeat runs, with a control signal flat; the % refers to the signal ratio)
Method in brief: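 Readout: HTRF cAMP, cAMP-d2 competing with cellular cAMP for anti-cAMP cryptate, read after 1 h. Cells: DRD2-HEK293. Conditions: 0.1 mM Ro20-1724, 12 nM quinpirole, 200 nM NKH477, 30 min RT.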

Row | SMILES | Potency [1] | Potency [2] | Potency [3] | Potency [4] | Potency [5] | Potency [6] | Potency [7] | Potency [8] | Potency [9] | Potency [10] | Potency [11] | Potency [12] | Potency [13] | Potency [14] | Potency [15] | Potency [16] | Potency [17] | Potency [18] | Potency [19] | Potency [20]
1 | CC(C)OS(C)(=O)=O | inactive | inactive | inactive | inactive | inactive | inactive | inactive | inactive | inactive | inactive | inactive | inactive | inactive | inactive | inactive | inactive | inactive | inactive | inactive | inactive
2 | OCCOc1ccccc1 | inactive | inactive | inactive | inactive | inactive | inactive | inactive | inactive | inactive | inactive | inactive | inactive | inactive | inactive | inactive | inactive | inactive | inactive | inactive | inactive
3 | c1ccc(C2CO2)cc1 (stereo not given) | inactive | inactive | inactive | inactive | inactive | inactive | inactive | inactive | inactive | inactive | inactive | 4.8 nM (active) and inactive | inactive | inactive | inactive | inactive | inactive | inactive | inactive | inactive
4 | CCCCON=O | inactive | inactive | inactive | inactive | inactive | inactive | inactive | inactive | inactive | inactive | inactive | inactive | inactive | inactive | inactive | inactive | inactive | inactive | inactive | inactive
5 | c1ccc(N2CCNCC2)cc1 | inactive | inactive | inactive | inactive | inactive | inactive | inactive | inactive | inactive | inactive | inactive | 818 nM (active) | 601 nM (active) | inactive | inactive | inactive | inactive | inactive | inactive | inactive
6 | CCCCN=C=O | inactive | inactive | inactive | inactive | inactive | inactive | inactive | inactive | inactive | inactive | inactive | inactive | inactive | inactive | inactive | inactive | inactive | inactive | inactive | inactive
7 | C=CCN=C=S | inactive | inactive | inactive | inactive | inactive | inactive | inactive | inactive | inactive | inactive | inactive | inactive | inactive | inactive | inactive | inactive | inactive | inactive | – | inactive
8 | Nc1ccc([As](=O)(O)O)cc1 | inactive | inactive | inactive | inactive | inactive | inactive | inactive | inactive | inactive | inactive | inactive | inactive | inactive | inactive | inactive | inactive | inactive | inactive | inactive | inactive
9 | Cc1cnc(C2=NC(C)(C(C)C)C(=O)N2)c(C(=O)O)c1 (stereo not given) | inactive | inactive | inactive | inactive | inactive | inactive | inactive | inactive | inactive | inactive | inactive | inactive | inactive | inactive | inactive | inactive | inactive | inactive | – | inactive
10 | N#CCCCCC#N | inactive | inactive | inactive | inactive | inactive | inactive | inactive | inactive | inactive | inactive | inactive | inactive | inactive | inactive | inactive | inactive | inactive | inactive | – | inactive
11 | O=c1ccc(=O)[nH][nH]1 | inactive | inactive | inactive | inactive | inactive | inactive | inactive | inactive | inactive | inactive | inactive | inactive | inactive | inactive | inactive | inactive | inactive | inactive | – | inactive
12 | CN(C)c1ccccc1 | inactive | inactive | inactive | inactive | inactive | inactive | inactive | inactive | inactive | inactive | inactive | inactive | inactive | inactive | inactive | inactive | inactive | inactive | inactive | inactive
13 | CC1COC2(c3ccccc3Cl)c3cc(Cl)ccc3NC(=O)CN12 (stereo not given) | inactive | inactive | inactive | inactive | inactive | inactive | inactive | inactive | inactive | inactive | inactive | inactive | inactive | inactive | inactive | inactive | inactive | inactive | – | inactive
14 | CC(=O)C(Cl)Cl | inactive | inactive | inactive | inactive | inactive | inactive | inactive | inactive | inactive | inactive | inactive | inactive | inactive | inactive | inactive | inactive | inactive | inactive | inactive | inactive
15 | CCN(CC)C1CCCCC1 | inactive | inactive | inactive | inactive | inactive | inactive | inactive | inactive | inactive | inactive | inactive | inactive | inactive | inactive | inactive | inactive | inactive | inactive | inactive | inactive

— PubChem BioAssay (Tox21)
